Assay outcomes (PubChem BioAssay)
Most compounds without a hit are left out; they make up all but 1.7% or so of the library.
RXFP1 antagonist: blocks the human relaxin receptor RXFP1 | HEK293-RXFP1, relaxin-stimulated cAMP HTRF, 30 min; hits give low values | activity change, negative = inhibition, % at 57.5 µM | 350,000 compounds, 0.59% hits | Q9HBX9 | AID 1259400;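 active = activity change of -60% or lower, but not beyond a set lower limit; inconclusive = change between -60% and -40%, or beyond the set limit; inactive = change above -40%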
hERG WT inh: blocks the wildtype human KCNH2 potassium channel. 340,000 compounds, 0.37% hits. U2OS, BacMam KCNH2, thallium flux FluxOr; hits give low values. AID 720551. activity change, % at 1.84 µM;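 active = maximum activity change below -70%; inconclusive = maximum activity change between -70% and -50%; inactive = maximum activity change above -50%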
Target sequence (Q12809 whole entry, looked up): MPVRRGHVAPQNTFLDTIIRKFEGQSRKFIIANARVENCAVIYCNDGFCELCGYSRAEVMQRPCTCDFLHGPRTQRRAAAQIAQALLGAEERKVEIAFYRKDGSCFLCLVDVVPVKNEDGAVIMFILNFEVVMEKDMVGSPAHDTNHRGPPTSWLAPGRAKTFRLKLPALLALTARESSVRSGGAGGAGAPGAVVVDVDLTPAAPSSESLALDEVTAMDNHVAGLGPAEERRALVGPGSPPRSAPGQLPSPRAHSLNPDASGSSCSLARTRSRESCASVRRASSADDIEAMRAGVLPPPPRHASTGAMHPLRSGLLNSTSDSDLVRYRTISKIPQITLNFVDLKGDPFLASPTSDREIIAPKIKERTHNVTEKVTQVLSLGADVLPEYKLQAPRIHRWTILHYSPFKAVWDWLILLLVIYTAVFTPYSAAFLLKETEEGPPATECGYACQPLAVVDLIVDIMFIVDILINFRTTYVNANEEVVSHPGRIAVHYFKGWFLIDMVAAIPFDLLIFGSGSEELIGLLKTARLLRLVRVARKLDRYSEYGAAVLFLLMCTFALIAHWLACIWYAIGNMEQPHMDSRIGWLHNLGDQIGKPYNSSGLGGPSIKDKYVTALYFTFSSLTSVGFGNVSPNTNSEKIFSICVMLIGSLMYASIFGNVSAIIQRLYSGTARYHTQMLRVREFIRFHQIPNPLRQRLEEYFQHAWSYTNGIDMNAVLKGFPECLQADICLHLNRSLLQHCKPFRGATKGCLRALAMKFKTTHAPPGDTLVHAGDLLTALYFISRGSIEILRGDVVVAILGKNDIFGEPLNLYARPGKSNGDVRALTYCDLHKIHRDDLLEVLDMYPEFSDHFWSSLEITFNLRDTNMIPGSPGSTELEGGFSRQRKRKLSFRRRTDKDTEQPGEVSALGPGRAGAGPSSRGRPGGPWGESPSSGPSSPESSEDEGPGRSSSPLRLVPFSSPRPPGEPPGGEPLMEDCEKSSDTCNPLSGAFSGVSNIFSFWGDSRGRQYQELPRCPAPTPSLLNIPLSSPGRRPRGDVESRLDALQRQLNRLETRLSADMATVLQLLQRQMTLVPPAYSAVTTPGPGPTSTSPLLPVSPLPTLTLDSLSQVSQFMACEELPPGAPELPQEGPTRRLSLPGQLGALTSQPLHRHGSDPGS
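U2OS cells were transduced with wild-type KCNH2 virus (2.03 x 10^8 / mL) for 4 h at room temperature, then cultured overnight at 37 C. Thallium flux was read with FluxOr dye. Rate constants were normalized to DMSO controls.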
KCNH2 3.1 block: blocks the human KCNH2 3.1 channel isoform; 340,000 compounds, 0.95% hits; activity change, % (tested at about 1.8 µM); U2OS KCNH2 3.1, thallium flux FluxOr; hits give low values;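 active = maximum activity change below -70%; inconclusive = maximum activity change from -70% to -50%; inactive = maximum activity change above -50%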;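 also: thallium influx rate constant from kinetic fluorescence after stimulation buffer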
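Channel expression came from 3.1 mutant virus (1.77 x 10^8 /mL) applied to suspended U2OS cells for 4 h. Flux was tracked with FluxOr dye plus Red40 quencher, and kinetic rate constants normalized to controls.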
pAkt inh: Akt phosphorylation inhibition | Neuro2A IGF-stimulated pAkt S473 HTRF, 20 min; hits give low values | activity change, % for hits at 50 µM | 360,000 compounds, 0.32% hits; in the data active = activity change below about -80%; inconclusive = mostly about -51% to -80%
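Neuro2A cells in DMEM with 0.5% FBS, overnight at 37 deg C, given compound at single 50 µM final, then IGF (6 nM final) for 20 min at 37 deg C. Lysed; phospho-Akt Ser473 by HTRF after 24 h, 665/615 ratio.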
RXFP1 agonist: agonists of human relaxin receptor RXFP1; Q9HBX9; HEK293T-RXFP1 cAMP TR-FRET, 30 min; response scale: percent of porcine relaxin response, buffer zero; Potency, µM (highest dose often 57.5 µM), inactives show at the highest dose activation, most hits filed as activators; 370,000 compounds, 0.3% hits; AID 2676; active = well fitted activation curve with a large enough effect; inconclusive = small, poorly fitted or top-dose-only effect; also: potency is read from the fitted curve at half-maximal effect; nearly all actives have a fitted effect of over 60% in size
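HEK293 cells stably expressing RXFP1, treated 30 min at 37C with compounds plus PDE4 inhibitor Ro 20174; cAMP measured by HTRF TR-FRET. Normalized to buffer and 29 nM porcine relaxin; EC50 by Hill fit.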
Numbers without * were called inactive. % is scaled to controls: 0 for no effect and ±100 for the full control effect.

Screening CC1=C(C(=O)N(C)C)CC(CC(=O)NC2CC2)C(=O)N1Cc1ccc(C(C)(C)C)cc1 (stereo not drawn) returned RXFP1 antagonist 0, hERG WT inh -3, KCNH2 3.1 block 0 and pAkt inh inactive.
COc1cccc(NC(=O)CSc2nc3n[nH]c(C)c3c(=N)n2-c2cccc(OC)c2)c1 was read as RXFP1 antagonist -15, hERG WT inh -1, KCNH2 3.1 block 1, pAkt inh inactive and RXFP1 agonist 5%.
CC(=O)NS(=O)(=O)c1ccc(NC(=O)c2ccc(NC(=O)c3cccs3)cc2)cc1 was read as RXFP1 antagonist 2, hERG WT inh -228*, KCNH2 3.1 block -163*, pAkt inh inactive and RXFP1 agonist 4%.
Screening O=C(CCc1ccccc1)NNC(=O)COc1ccccc1 returned RXFP1 antagonist 17, hERG WT inh 7, KCNH2 3.1 block -100*, pAkt inh inactive and RXFP1 agonist 0%.
Screening O=C(C1CC1)N1c2ccccc2Sc2ccccc21 returned RXFP1 antagonist -13, hERG WT inh 4, KCNH2 3.1 block -83*, pAkt inh inactive and RXFP1 agonist 5%.
For COc1ccc(-c2cc(C3CCN(Cc4cccc(C(F)(F)F)c4)CC3)[nH]n2)cc1 the results were RXFP1 antagonist -30, hERG WT inh 47, pAkt inh inactive and RXFP1 agonist 2%.
C/C(=N\Nc1ccc(Cl)c(C(=O)O)c1)c1cccs1 was read as RXFP1 antagonist 13, hERG WT inh -1, KCNH2 3.1 block 10, pAkt inh inactive and RXFP1 agonist -1%.
For COc1ccccc1N(C(=O)CCl)c1cn(C(C)=O)c2ccccc12 the results were RXFP1 antagonist 3, hERG WT inh 3, KCNH2 3.1 block -10, pAkt inh inactive and RXFP1 agonist 0%.
Screening CCOc1cc(CN2CCCC(C(=O)c3cccc(C(F)(F)F)c3)C2)ccc1O (stereo not drawn) returned RXFP1 antagonist -3, hERG WT inh 43, KCNH2 3.1 block -47, pAkt inh inactive and RXFP1 agonist -2%.
`CCCNC(=O)c1ccc(N2CCC3(CC2)CC(c2ccccc2)=NO3)c(NC(=O)c2cccc(OC)c2)c1` gave hERG WT inh -92*, KCNH2 3.1 block -97*, pAkt inh inactive and RXFP1 agonist 0%.
For O=C(CNC(=O)N1CC(=O)Nc2ccccc21)Nc1ccc(Cl)cc1 the results were RXFP1 antagonist -61*, hERG WT inh -1, KCNH2 3.1 block 3, pAkt inh inactive and RXFP1 agonist 1%.
For CCOC(=O)CS(=O)(=O)c1nc(-c2ccccc2)cc(C(F)(F)F)n1 the results were RXFP1 antagonist -78*, hERG WT inh -1, KCNH2 3.1 block -2, pAkt inh inactive and RXFP1 agonist 0%.
`O=C(CCCn1c(=S)[nH]c2cc3c(cc2c1=O)OCO3)NCc1cccc(Cl)c1` gave RXFP1 antagonist -103*, hERG WT inh 1, KCNH2 3.1 block -2 and RXFP1 agonist inconclusive.
`COc1cccc(NC(=O)C2CCCN2C(=O)Nc2ccccc2)c1` (stereo not drawn) gave RXFP1 antagonist 3, hERG WT inh -13, KCNH2 3.1 block 10, pAkt inh inactive and RXFP1 agonist 1%.
Screening Cc1ccccc1-c1nc(CS(=O)(=O)CC(=O)NCc2ccco2)c(C)o1 returned RXFP1 antagonist -4, hERG WT inh 11, KCNH2 3.1 block -12, pAkt inh inactive and RXFP1 agonist -3%.
`CC1(c2ccc(OCC#N)cc2)C=C(c2ccc(OCC#N)cc2)n2nc(C(F)(F)F)nc2N1` (stereo not drawn) gave RXFP1 antagonist -3, hERG WT inh -7, KCNH2 3.1 block -106*, pAkt inh inactive and RXFP1 agonist -1%.
Screening CCOC(=O)c1c(-c2ccccc2)c[nH]c1C returned RXFP1 antagonist -88*, hERG WT inh 1, KCNH2 3.1 block 8 and pAkt inh inactive.
CCc1ccc(NC(=O)CSc2nc3c([nH]c4ccccc43)c(=O)n2-c2ccc(C)cc2)cc1 was read as RXFP1 agonist 2%.
Screening COc1cccc(OC)c1OCCCc1c(C)n[nH]c1C returned RXFP1 antagonist -13, hERG WT inh -4, KCNH2 3.1 block 24, pAkt inh inactive and RXFP1 agonist 4%.
